Reference: PubChem BioAssay (NCATS)
Values joined by “and” are separate entries in the source; they are usually repeats but may differ in a detail not shown here. Equal entries are not always repeated. Records with an inconclusive call do not appear. Where a structure was tested more than once in an assay, its records may differ in their call. A number with no mark means an inactive call. Active and inactive are the calls of the source. Calls follow the shape of the dose curve; as a rule, active = well fitted inhibition curve with a large enough effect; inconclusive = small, poorly fitted or top-dose-only effect; inactive = flat fitted curve, though single readings scatter.

Assays:
[1] = Drug repurposing screens with cells derived from glioblastoma tumor samples (AID 1345199); conditions: GBM patient neurospheres viability, ATP luminescence, 48 h; also: nearly all actives have a fitted effect of over 40% in size
Summary of the method: (§1)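 Primary testing used CD133+ neurospheres from four GBM patients, seven concentrations, 48 h exposure and ATP-based viability; confirmation added three slower-growing patient lines.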

astro = control astrocytes; experiment: as above; conditions: viability, ATP luminescence, 48 h; series mostly up to 45.9 µM
Summary of the method: as §1

[2] = at 45.9 µM (top of the series), tumour line B
[3] = at 45.9 µM (top of the series), tumour line D
[4] = at 46 µM (top of the series), tumour line A
[5] = at 46.1 µM (top of the series), tumour line C
% is scaled to controls: 0 for no effect and ±100 for the full control effect; potency is read from the fitted curve at half-maximal effect.

Row | SMILES | activity, negative = cell killing [1, 2] | activity, negative = cell killing [1, 3] | activity, negative = cell killing [1, 4] [%] | activity, negative = cell killing [1, 5] | Potency ([1]; tumour line A) | Potency ([1]; tumour line C) | Potency (astro)
1 | C=C[C@]1(C)C[C@@H](OC(=O)CO)[C@]2(C)[C@H](C)CC[C@]3(CCC(=O)[C@H]32)[C@@H](C)[C@@H]1O | -6.6% | -13.7% | -29.8 | -2.01% |  |  | 
2 | NNc1nnc(Cc2ccncc2)c2ccccc12 | -17.7% | -26.1% |  | -26.3% |  |  | 
3 | COc1ccc(CNCC(O)COc2ccc3[nH]c(=O)ccc3c2)cc1OC (stereo not drawn) | -3.95% | -26.6% |  | 15.6% |  |  | 
4 | O=C(O)c1cc2ccccc2c(Cc2c(O)c(C(=O)O)cc3ccccc23)c1O | 5.19% | -18.5% | -27.5 | -1.97% |  |  | 
5 | Cc1cc(Nc2ccccc2C(=O)O)ccc1Cl | -5.77% | -31.8% |  | -18% |  |  | 
6 | C/C(=C(\CCOC(=O)c1ccccc1)SS/C(CCOC(=O)c1ccccc1)=C(/C)N(C=O)Cc1cnc(C)nc1N)N(C=O)Cc1cnc(C)nc1N | -18% | -28% |  | -22.5% | 35.5 µM (active) |  | 
7 | C[C@@H]1C[C@H]2C3C[C@H](F)C4=CC(=O)C=CC4(C)[C@@]3(F)[C@@H](O)CC2(C)[C@@]1(O)C(=O)COC(=O)C(C)(C)C (stereo partly drawn) | -6.93% | -10.7% |  | 2.01% | 12.6 µM (active) |  | 
8 | CCC(=O)Oc1ccc2c(c1)CC[C@@H]1[C@@H]2CC[C@]2(C)[C@@H](OC(=O)CC)CC[C@@H]12 | -0.785% | -16.9% |  | -12.6% | 12.6 µM (active) |  | 
9 | O=S(=O)(O)Oc1ccc(C(c2ccc(OS(=O)(=O)O)cc2)c2ccccn2)cc1 | 0.447% | -9.15% | 21.1 | 10.6% |  |  | 
10 | Cc1cc(-n2c(=O)[nH]c(=O)n(C)c2=O)ccc1Oc1ccc(S(=O)(=O)C(F)(F)F)cc1 | -20.8% |  |  |  |  | 20.6 µM (active) | 
11 | CCCCCCCCCCCCCCCC(=O)OCCC1CCN(CCCN2c3ccccc3Sc3ccc(S(=O)(=O)N(C)C)cc32)CC1 | -1.24% | -12.7% | -28.1 | 11% |  |  | inactive
12 | CCCC(=O)N1CCCN(c2nc(N)c3cc(OC)c(OC)cc3n2)CC1 | -1.44% | -2.77% |  | 14.2% | 17.8 µM (active) |  | 
13 | CC(=O)[C@@]1(O)CC[C@H]2[C@@H]3C=C(Cl)C4=CC(=O)CC[C@]4(C)[C@H]3CC[C@@]21C | -7.69% | -22.6% |  | -23.8% | 12.6 µM (active) |  | 
14 | NCCCC(=O)O | -13.9% | -9.35% | 3.28 | -16.7% |  |  | inactive
15 | CCCC1([C@H](O)C/C=C/[C@H]2[C@H](O)CC(=O)[C@@H]2CCCCCCC(=O)OC)CCC1 | 0.947% | -12.7% |  | -22% | 20 µM (active) |  | inactive
16 | CC(=O)N[C@@H](C=O)[C@H](O)[C@H](O)[C@@H](O)CO | -7.64% and 0.13% | -11.8% and 0.539% | 1.93 | 6.46% and 10.4% |  |  | inactive
17 | O=C(OCCO)c1ccccc1O | -4.1% | 8.11% | -21.4 | -4.97% |  |  | inactive
18 | CCCC(CCC)C(N)=O | 1.34% | -12.3% | -16.5 | 0.0882% |  |  | inactive
19 | CC1(C)C2CC[C@]3(C)[C@H](C(=O)C=C4[C@@H]5C[C@@](C)(C(=O)O)CC[C@]5(C)CC[C@]43C)[C@@]2(C)CC[C@@H]1O[C@H]1O[C@H](C(=O)O)[C@@H](O)[C@H](O)[C@H]1O[C@@H]1O[C@H](C(=O)O)[C@@H](O)[C@H](O)[C@H]1O (stereo partly drawn) | -4.03% | -9.47% | -26.6 | -1.2% |  |  | inactive

Row | SMILES | activity, negative = cell killing [1, 2] | activity, negative = cell killing [1, 3] | activity, negative = cell killing [1, 4] [%] | activity, negative = cell killing [1, 5] | Potency ([1]; tumour line A) | Potency ([1]; tumour line C) | Potency (astro)
20 | CCC(=O)O | 6.59% | -5.65% | -7.77 | 7.14% |  |  | inactive
21 | CC#CCC(C)[C@H](O)/C=C/[C@@H]1[C@H]2C/C(=C/CCCC(=O)O)C[C@H]2C[C@H]1O (stereo partly drawn) | -8.92% | -4.73% |  | -5.69% | 17.8 µM (active) |  | inactive
22 | Cc1[nH]cnc1C[C@H]1CCc2c(C)c3ccccc3n2C1=O | 11.6% | -27.1% | -27.2 | 1.77% |  |  | inactive
23 | CCCN(CC)C(CC)C(=O)Nc1c(C)cccc1C (stereo not drawn) | -5.49% | -11.8% | -28.6 | -9.76% |  |  | inactive
24 | COc1ccc(C(=O)Nc2ccccc2CCC2CCCCN2C)cc1 (stereo not drawn) | -11.1% | -17.7% |  | -23.4% | 10 µM (active) |  | inactive
25 | C1CNCCN1 | -11% | -24.6% | -15.8 | -0.46% |  |  | inactive
26 | O=C(CO)[C@@H](O)[C@H](O)[C@H](O)CO | -6.93% | 1.86% | -24.2 | 19% |  |  | inactive
27 | NCCCC[C@H](NC(=O)[C@@H]1CCCN1C(=O)[C@@H]1CSSC[C@H](N)C(=O)N[C@@H](Cc2ccccc2)C(=O)N[C@@H](Cc2ccccc2)C(=O)N[C@@H](CCC(N)=O)C(=O)N[C@@H](CC(N)=O)C(=O)N1)C(=O)NCC(N)=O | -4.48% | -4.17% | -29.5 | -22.2% |  |  | inactive
28 | C=C1CC2C3CCC4=CC(=O)C=C[C@]4(C)[C@@]3(F)[C@@H](O)C[C@]2(C)[C@@]1(O)C(=O)COC(C)=O (stereo partly drawn) | -0.0683% | 11.1% | -20 | -4.46% |  |  | inactive
29 | CO/N=C(\C(=O)N[C@@H]1C(=O)N2C(C(=O)OCOC(=O)C(C)(C)C)=C(/C=C\c3scnc3C)CS[C@H]12)c1csc(N)n1 | -2.3% | -0.209% | -23.3 | -3.78% |  |  | inactive
30 | CC(CN(C)C)CN1c2ccccc2S(=O)(=O)c2ccccc21 (stereo not drawn) | -1.87% | -21.7% |  | 14.3% | 17.8 µM (active) |  | inactive
31 | O=C1O[C@H]2[C@H](O)[C@@H]1OC(O)[C@H]2O (stereo partly drawn) | -7.22% | -9.05% | -25.4 | 16.3% |  |  | inactive
32 | CS(=O)(=O)OCCCNCCCOS(C)(=O)=O | 5.52% | -25.4% |  | 2.38% | 39.8 µM (active) |  | inactive
33 | CCN1CCCC1CNC(=O)c1cc(S(=O)(=O)CC)ccc1OC (stereo not drawn) | -1.25% and -14.5% | -0.732% and -9.3% | -20 | 11.5% and 15.2% |  |  | inactive
34 | C[C@H]1C[C@H]2[C@@H]3CCC4=CC(=O)C=C[C@]4(C)[C@@]3(F)[C@@H](O)C[C@]2(C)[C@@]1(O)C(=O)CCl | 1.74% | -15.9% |  | 12.3% | 35.5 µM (active) |  | inactive
35 | O=S(O)CNc1ccc(S(=O)(=O)c2ccc(NCS(=O)O)cc2)cc1 | -3.7% | 0.377% | -17.9 | -2.81% |  |  | inactive
36 | Cn1nnnc1SCC1=C(C(=O)O)N2C(=O)[C@@H](NC(=O)[C@H](OC=O)c3ccccc3)[C@H]2SC1 | -10.5% | -17.5% | -11.9 | -8.9% |  |  | inactive
37 | O=c1[nH]cnc2[nH]cc(CN3CCCCC3)c12 | -5.2% | -0.491% | 2.77 | -8.31% |  |  | inactive
38 | CC(C)(S)C(=O)N[C@@H](CS)C(=O)O | -12.3% and -6.78% | -24.6% and -16.1% |  | -15.9% and -10.8% | 39.8 µM (active) |  | inactive
